We go through 96 molecules from PubChem BioAssay AID1745848 (National Center for Advancing Translational Sciences (NCATS), 2022).

Molecules are shown by their SMILES. Screen size: about 2,100 compounds; about 940 (45%) were called active. Another 48% or so got no clear call; they are omitted. Calls follow the shape of the dose curve; as a rule, active = well fitted inhibition curve with a large enough effect; inconclusive = small, poorly fitted or top-dose-only effect; inactive = no such curve, though single readings can be large or run the other way. The set was probably picked from earlier hits. This is one part of the list.
Potency is read from the fitted curve at half-maximal effect.

This test can be described thus: Confirmatory qHTS for Inhibitors of ATXN expression. Also: nearly all actives have a fitted effect of over 65% in size.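 As to activity change, negative = inhibition: 0% = DMSO vehicle wells and -100% = medium-only wells without cells.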 As to conditions: ATXN2-luciferase reporter cells, luminescence, 24 h; series mostly up to 11.5 µM; activity change, negative = inhibition: at the top concentration. Put shortly:
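Cells carrying ATXN2-luciferase reporter exposed 24 h at 37 C to compound. Viability then read by CellTiter-Fluor (25 uM GF-AFC, 30 min), followed by SteadyGlo luminescence; medium-only wells set 100% inhibition.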
For the molecule `CCOC(=O)c1c(C)oc2c(F)c(F)c(F)c(F)c2c1=O`, the Potency was 3.98 µM (active).

With `Clc1ccc(SCc2cc(N3CCOCC3)nc(-c3ccccn3)n2)cc1`, the Potency was 5.01 µM (active).

On to `CCCCOc1ccc(NC2=NC3(CCCC3)N=C(N)N2)cc1`, for which the “activity change, negative = inhibition” value was -18% [at 57.5 µM] (inactive).

As to `COc1cc(NC(=O)c2cccc3c(-c4cccnc4)coc23)cc(OC)c1OC`, the Potency is 3.55 µM (active).

Regarding `Cc1c(C(=O)NCc2ccc(C(F)(F)F)cc2)sc(=O)n1Cc1cccc(F)c1`, the “activity change, negative = inhibition” value is -26.9% [at 57.5 µM] (inactive).

For `CCOC(=O)c1c(SCCN2CCCCC2)n(-c2ccccc2)c(=S)n(-c2ccccc2)c1=O`, the Potency was 22.4 µM (active).

Turning to `COc1ccc(C(=O)Cn2c(C(=O)/C=C/c3ccccc3)nc3ccccc32)cc1`, the Potency is 2.82 µM (active).

For `O=C(CCCN1C(=O)/C(=C/c2ccccc2Cl)SC1=S)NNC(=O)c1ccc(Cl)cc1`, the Potency was 3.55 µM (active).

On to `O=C(NCc1cc(C(F)(F)F)ccc1Cl)c1cccc2c1C(=O)c1ccc(N3CCOCC3)cc1S2(=O)=O`, for which the Potency is 3.98 µM (active).

`Cc1ccc(C)n1-c1ccc(C(=O)N2CCC(C(N)=O)CC2)cc1`: the “activity change, negative = inhibition” value is 0.758% (inactive).

Turning to `CCOc1cc(C=C(C(=O)OC)C(=O)OC)ccc1OCc1ccc([N+](=O)[O-])cc1`, the Potency was 25.1 µM (active).

With `CC(C)(C)c1ccc(Oc2ccc(N)cn2)cc1`, the Potency was 3.16 µM (active).

For the molecule `O=c1c(O)c(-c2ccccc2)oc2ccccc12`, the “activity change, negative = inhibition” value was -8.49% (inactive).

On to `O=C(CSc1ccc2ccccc2n1)N/N=C/c1ccccc1O`, for which the Potency was 14.1 µM (active).

In the case of `O=C1/C(=C/c2ccncc2)CCC/C1=C\c1ccncc1`, the Potency was 5.62 µM (active).

Take `COc1ccc(C2CC(c3ccccc3C(F)(F)F)=NN2c2ccc(S(N)(=O)=O)cc2)cc1` (stereo unspecified): the Potency is 25.1 µM (active).

With `O=C(N/N=C\c1c(O)ccc2ccccc12)c1ccc(Cn2cccn2)o1`, the Potency was 0.708 µM (active).

On to `CC(C)(O)C#Cc1ccc([C@@H]2C[C@H]3CN(c4ccccc4)C(=O)[C@]34CCCN24)s1`, for which the Potency is 5.01 µM (active).

`Cc1ccc(NC(=O)/C=C/c2ccc([N+](=O)[O-])s2)c(C)c1`: the Potency is 1.41 µM (active).

On to `O=C(N/N=C/c1cc(Br)cc(Cl)c1O)c1ccc2c(c1)OCO2`, for which the Potency was 3.98 µM (active).

With `NC(N)=N/N=C/c1ccc2cccc(OCc3ccccc3)c2n1`, the Potency is 10 µM (active).

As for `Cc1cc(Br)c(OCc2ccc(C(=O)N/N=C3\CC4CC=CC34)cc2)c(Br)c1` (stereo unspecified), the Potency was 28.2 µM (active).

Turning to `COc1cc(OC)c(OC)cc1/C=C1\CC(C)C/C(=C\c2cc(OC)c(OC)cc2OC)C1=O` (stereo unspecified), the Potency was 14.1 µM (active).

Consider `COc1ccc(Nc2c3ccccc3nc3ccccc23)cc1`, for which the Potency was 14.1 µM (active).

As for `Cc1c(C(=O)Nc2ccc(-c3nnc4n3CCCCC4)cc2)oc2c1ccc1ccccc12`, the Potency is 3.16 µM (active).

For the molecule `O=C(N/N=C/c1ccccc1O)C1CC(=O)N(c2ccc(F)cc2)C1` (stereo unspecified), the Potency was 3.55 µM (active).

For the molecule `CCCC/C(C)=N/NC(=O)c1cn(-c2ccccc2)nc1-c1ccccc1`, the “activity change, negative = inhibition” value is -12.8% (inactive).

`COc1nn(-c2ccccc2)c(=O)c(Cl)c1Cl`: the Potency was 1.41 µM (active).

Turning to `Cc1cc(SCC(=O)N/N=C/c2ccc(O)cc2O)nc2ccccc12`, the Potency is 11.2 µM (active).

As for `COc1ccccc1-c1ccc2c(c1)C(C)(Cc1cccc(F)c1)C(=O)N2` (stereo unspecified), the Potency is 28.2 µM (active).

Turning to `CC[C@@]1(O)C(=O)OCc2c1cc1n(c2=O)Cc2cc3c(CN(C)C)c(O)ccc3nc2-1`, the “activity change, negative = inhibition” value is -84.6% [at 57.5 µM] (inactive).

On to `O=C(Cc1ccc(-c2ccccc2)cc1)Nc1ccccn1`, for which the Potency is 15.8 µM (active).

As to `O=C(NCC1CC1)c1ccc2c(c1)S(=O)(=O)c1cc(Cl)ccc1C2=O`, the “activity change, negative = inhibition” value was -23.7% (inactive).

`COc1ccc(Cc2nnc(N/N=C/c3ccccc3O)[nH]c2=O)cc1OC`: the Potency was 1.58 µM (active).

Turning to `NNC(=O)c1sc2cc(C(F)(F)F)cnc2c1-c1cccs1`, the Potency is 28.2 µM (active).

For the molecule `Cc1cc(SCC(=O)N/N=C/c2ccc(O)cc2O)c(C)cc1Br`, the Potency is 5.62 µM (active).

Turning to `NC(c1ccccc1)c1csc(NC(=O)Nc2ccccc2Oc2ccccc2)n1` (stereo unspecified), the Potency was 3.16 µM (active).

Take `COc1ccc(C(=O)C=CNNC(=O)c2ccc(Cl)cc2)cc1`: the Potency is 14.1 µM (active).

For `COC(=O)c1ccccc1COc1cccn2c(N(C)Cc3cccs3)c(C)nc12`, the Potency is 28.2 µM (active).

In the case of `CCOc1ccc(-n2c(-c3ccccc3)c[n+]3c2CCCCC3)cc1`, the Potency is 8.91 µM (active).

Regarding `Nc1c2ccccc2nc2ccccc12`, the Potency was 3.55 µM (active).

Consider `CC(=O)NC(c1ccco1)c1cc(Cl)c2cccnc2c1O` (stereo unspecified), for which the Potency was 3.16 µM (active).

In the case of `O=C(Oc1c(CN2CCOCC2)cc(Cl)c2cccnc12)c1ccccc1`, the Potency is 3.55 µM (active).

Regarding `CC[n+]1c(C=C2C=C(C)OC(C)=C2)sc2ccccc21`, the Potency is 6.31 µM (active).

In the case of `C[C@@H]1ON(C)[C@H]2C[C@H]3c4[nH]c5ccc(-c6ccc7c(c6)OCO7)cc5c4CCN3C(=O)[C@@H]12`, the Potency was 15.8 µM (active).

Take `CCCc1nc2c(c(=O)c3ccccc3n2C)c(=O)n1C1CCCCCC1`: the Potency is 14.1 µM (active).

On to `CC(C(=O)c1ccc(-c2ccccc2)cc1)[n+]1cccc(NC(=O)c2ccccc2)c1` (stereo unspecified), for which the “activity change, negative = inhibition” value was -17.3% (inactive).

Regarding `Cc1ccc2cc(C3C(C#N)=C(N)Oc4c3ccc3cccnc43)c(=O)[nH]c2c1` (stereo unspecified), the Potency is 6.31 µM (active).

As to `O=C(CNc1ccccc1)N/N=C/c1c(O)ccc2ccccc12`, the Potency was 0.562 µM (active).

Turning to `CCOCCn1ccc2c(OCC(=O)Nc3ccc(OC)c(OC)c3)cccc2c1=O`, the “activity change, negative = inhibition” value is -16.3% (inactive).

Turning to `Cc1cccc2c1-c1sc(C(=O)Nc3ccccc3N3CCN(C)CC3)cc1CO2`, the Potency was 25.1 µM (active).

Turning to `O=C(N/N=C/c1ccccc1O)c1cccc(C(F)(F)F)c1`, the Potency was 0.631 µM (active).

On to `COc1cccc(/C=N/NC(=O)c2cc(-c3ccccn3)nc3ccccc23)c1O`, for which the Potency was 2.82 µM (active).

In the case of `Cc1ccc(-c2cc(-c3ccccc3)nc(NN)n2)cc1`, the Potency was 35.5 µM (active).

On to `O=C(CSc1n[nH]c(-c2ccccn2)n1)Nc1ccc(Cl)cc1`, for which the Potency is 1.26 µM (active).

In the case of `Oc1cccc(C(Nc2nccs2)c2ccc3cccnc3c2O)c1` (stereo unspecified), the Potency was 2.51 µM (active).

As for `CC(NC(=O)Nc1cccc([N+](=O)[O-])c1)c1ccc2c(c1)OCO2` (stereo unspecified), the “activity change, negative = inhibition” value was -5.8% (inactive).

In the case of `OC(c1ccc(Cl)cc1)c1ncc(-c2cccc(C(F)(F)F)c2)[nH]1` (stereo unspecified), the “activity change, negative = inhibition” value was -16.3% (inactive).

As for `CN1C2CCC1/C(=C\c1ccccc1)C(=O)/C2=C\c1ccccc1`, the Potency was 14.1 µM (active).

Turning to `O=C(CCCN1C(=O)S/C(=C\c2ccccc2)C1=O)NNC(=O)c1ccccc1O`, the Potency was 2.24 µM (active).

`Oc1[nH]c2ccc(Br)cc2c1N=NC(=S)N1CCOCC1`: the Potency is 0.631 µM (active).

For `COc1ccccc1NCC(=O)N/N=C/c1c(O)ccc2ccccc12`, the Potency was 3.16 µM (active).

On to `Fc1ccc2[nH]c3c(N4CCc5ccccc5C4)ncnc3c2c1`, for which the Potency is 3.98 µM (active).

As for `O=[N+]([O-])c1cc(CN2CCN(c3ccccc3)CC2)c(O)c2ncccc12`, the Potency is 3.16 µM (active).

Turning to `O=C(COC(=O)c1cc([N+](=O)[O-])ccc1N1CCOCC1)Nc1ccc(Cl)cn1`, the Potency is 6.31 µM (active).

As for `CCOc1ccc(CCNC(=O)c2ccc(OCc3c(C)noc3C)cc2)cc1OCC`, the “activity change, negative = inhibition” value was -13.2% (inactive).

Regarding `Cc1ccc(F)cc1-c1cc2nc(NCCCN(C)C)n(C)c(=O)c2s1`, the Potency is 17.8 µM (active).

For the molecule `Cn1nccc1C(=O)N1CCCC(C(=O)c2cccc3ccccc23)C1` (stereo unspecified), the “activity change, negative = inhibition” value is -6.41% [at 57.5 µM] (inactive).

Regarding `CCCCCCc1cc2cc(S(=O)(=O)c3ccc(C)cc3)c(=O)oc2cc1O`, the “activity change, negative = inhibition” value is -15.6% (inactive).

`COc1ccc(CC(=O)Nc2nc(-c3ccc(F)c(F)c3)cs2)cc1OC`: the Potency is 4.47 µM (active).

Regarding `O=C(N/N=C/c1c(O)ccc2ccccc12)c1cccc(C(F)(F)F)c1`, the Potency was 1 µM (active).

Take `O=C(NCC(=O)N1CC(O)CC1C(=O)N1CCCC1C(=O)OCc1ccccc1)OCc1ccccc1` (stereo unspecified): the Potency is 3.16 µM (active).

For the molecule `CCCCCn1c(=O)c2ccccc2n2c(CCl)nnc12`, the Potency was 15.8 µM (active).

On to `O=C(CC1NCCc2ccccc21)Nc1ccc(Cl)cc1` (stereo unspecified), for which the “activity change, negative = inhibition” value was 7.55% (inactive).

In the case of `COc1ccc(-c2nc(NC(=O)C3CC(=O)N(c4ccc5c(c4)OCCO5)C3)sc2C)cc1` (stereo unspecified), the Potency is 8.91 µM (active).

Regarding `CCCCOc1ccc(C(=O)NNC(=S)NC(=O)CC)cc1`, the Potency is 2.82 µM (active).

`COc1ccc(C)cc1Nc1nc(N)c2cc(OC)c(OC)cc2n1`: the Potency was 2.82 µM (active).

As to `CCN(CC)S(=O)(=O)c1cc(NC(=O)C2CCN(c3ncnc4sc(C)c(C)c34)CC2)ccc1Cl`, the Potency was 3.55 µM (active).

Regarding `Cc1[nH]c2ccccc2c1C1=NNC(=Nc2ccc(F)cc2)SC1`, the Potency is 31.6 µM (active).

Regarding `N#C/C(=C\C=C\c1ccccc1[N+](=O)[O-])C(=O)NCc1ccccc1`, the Potency is 2.82 µM (active).

On to `COc1cccc(C2CC(c3c(-c4ccccc4)c4cc(Cl)ccc4[nH]c3=O)=NN2S(C)(=O)=O)c1OC` (stereo unspecified), for which the Potency was 2.82 µM (active).

In the case of `Cc1cccc(OCCn2cc(/C=N/NC(=O)c3ccncc3)c3ccccc32)c1`, the “activity change, negative = inhibition” value was -13.1% (inactive).

On to `CC(=O)NC(c1ccccc1)c1cc(Cl)c2cccnc2c1O` (stereo unspecified), for which the Potency is 2.82 µM (active).

For `Cc1cccc(C2=NN(c3ccccc3)[C@H](CO)[C@H]2c2ccc(Cl)cc2)c1`, the “activity change, negative = inhibition” value was -19.7% (inactive).

For `NC(=O)N/N=C/c1c(O)ccc2oc3c(c12)CCCC3`, the Potency is 14.1 µM (active).

Take `CN(Cc1cnc2nc(N)nc(N)c2n1)c1ccc(C(=O)NC(CCC(=O)O)C(=O)O)c2ccccc12` (stereo unspecified): the Potency was 0.1 µM (active).

For the molecule `COc1ccccc1CNc1nc(NCc2ccc(NC(C)=O)cc2)c2sccc2n1`, the Potency was 3.16 µM (active).

With `Cc1cc(C(=O)CN2C(=O)c3ccccc3S2(=O)=O)c(C)n1C(C)C`, the Potency is 1.58 µM (active).

`Cc1ccccc1C(=O)N/N=C/c1ccc([N+](=O)[O-])s1`: the Potency was 12.6 µM (active).

For the molecule `CC(=NNC(=O)c1ccncc1)c1ccc(O)cc1O`, the Potency was 12.6 µM (active).

For `O=C(c1cc(COc2cccc(C(F)(F)F)c2)on1)N1CCC(c2ccncc2)CC1`, the “activity change, negative = inhibition” value is -5.04% (inactive).

Turning to `CN(C)C(=O)CSc1nc(-c2ccccc2)nc2c1CCCC2`, the Potency was 17.8 µM (active).

Regarding `CCC(=O)NC(c1ccc(C)cc1)c1cc([N+](=O)[O-])c2cccnc2c1O` (stereo unspecified), the Potency is 6.31 µM (active).

Turning to `CCN(CC)CCNC1=NCCn2c1cc1cc(OC)ccc12`, the Potency is 1.78 µM (active).

In the case of `COc1ccc2nc(C)cc(Nc3ccc(N4CCOCC4)cc3)c2c1`, the Potency is 15.8 µM (active).

As for `Cn1c(/C=C/c2ccc(Cl)cc2)c([N+](=O)[O-])c(=O)n(C)c1=O`, the Potency is 22.4 µM (active).
